The target of assay [1] is Rap guanine nucleotide exchange factor 3 (Homo sapiens) (UniProt O95398). Kind of assay: Confirmatory qHTS for antagonist of cAMP-regulated guanine nucleotide exchange factor 3 (EPAC1) (AID 1645880). Also: nearly all actives have a fitted effect of over 55% in size. Also: potency is read from the fitted curve at half-maximal effect. The method in brief: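 Released BODIPY-GDP fluoresces less than Rap1-bound BODIPY-GDP; the signal is followed at 480/540 nm at 5-min intervals over 30 min, after 5 min at room temperature. Reactions contain 100 nM EPAC1, 250 nM RAP1B-BODIPY-GDP and 50 uM GDP; results are normalized to ATA and DMSO.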
Rap guanine nucleotide exchange factor 3 (Homo sapiens), sequence (O95398 whole entry, looked up): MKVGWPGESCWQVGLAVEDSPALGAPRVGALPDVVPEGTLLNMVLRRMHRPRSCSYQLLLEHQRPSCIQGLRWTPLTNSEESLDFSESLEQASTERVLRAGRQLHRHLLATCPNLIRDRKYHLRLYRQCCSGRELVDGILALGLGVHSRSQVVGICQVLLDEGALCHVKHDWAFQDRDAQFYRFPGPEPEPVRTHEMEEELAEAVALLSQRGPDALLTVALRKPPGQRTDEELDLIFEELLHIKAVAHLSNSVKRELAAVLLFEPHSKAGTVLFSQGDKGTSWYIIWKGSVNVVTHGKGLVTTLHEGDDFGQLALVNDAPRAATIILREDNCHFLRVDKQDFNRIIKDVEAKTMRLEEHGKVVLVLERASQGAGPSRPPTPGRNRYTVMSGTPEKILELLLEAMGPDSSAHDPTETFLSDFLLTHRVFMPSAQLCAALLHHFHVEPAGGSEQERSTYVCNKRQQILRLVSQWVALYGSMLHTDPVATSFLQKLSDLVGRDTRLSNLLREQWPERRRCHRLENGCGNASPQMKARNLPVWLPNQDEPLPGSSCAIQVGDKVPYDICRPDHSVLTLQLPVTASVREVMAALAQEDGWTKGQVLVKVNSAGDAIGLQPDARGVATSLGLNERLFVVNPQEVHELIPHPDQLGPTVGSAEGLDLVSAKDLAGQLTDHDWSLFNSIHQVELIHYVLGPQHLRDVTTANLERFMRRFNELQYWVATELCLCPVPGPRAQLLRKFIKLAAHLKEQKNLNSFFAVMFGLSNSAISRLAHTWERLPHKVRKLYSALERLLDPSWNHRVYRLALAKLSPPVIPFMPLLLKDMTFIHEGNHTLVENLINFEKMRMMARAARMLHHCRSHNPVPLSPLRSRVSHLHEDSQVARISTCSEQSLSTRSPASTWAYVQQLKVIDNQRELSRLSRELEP
For orientation: qHTS replaces the single test concentration by a dilution series.

For assay [2] the target is unchanged. Briefly: Confirmatory qHTS for agonist of cAMP-regulated guanine nucleotide exchange factor 3 (EPAC1) (AID 1645881). Also: nearly all actives have a fitted effect of over 75% in size. Also: potency is read from the fitted curve at half-maximal effect.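 As to activation: EPAC1 catalysed release of BODIPY-GDP from Rap1B seen as fluorescence loss; 100% = effect of cAMP agonist control.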
Assay [3] deals with Rap guanine nucleotide exchange factor 4 (Homo sapiens) (UniProt Q8WZA2). Kind of assay: Confirmatory qHTS for agonist of cAMP-regulated guanine nucleotide exchange factor 4 (EPAC2) (AID 1645884).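 Also: nucleotide exchange releases bodipy-GDP from Rap1 and this lowers its fluorescence; nearly all actives have a fitted effect of over 65% in size.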 Also: potency is read from the fitted curve at half-maximal effect. As to activation: % is scaled to controls: 0 for no effect and ±100 for the full control effect.
Rap guanine nucleotide exchange factor 4 (Homo sapiens), sequence (Q8WZA2 whole entry, looked up): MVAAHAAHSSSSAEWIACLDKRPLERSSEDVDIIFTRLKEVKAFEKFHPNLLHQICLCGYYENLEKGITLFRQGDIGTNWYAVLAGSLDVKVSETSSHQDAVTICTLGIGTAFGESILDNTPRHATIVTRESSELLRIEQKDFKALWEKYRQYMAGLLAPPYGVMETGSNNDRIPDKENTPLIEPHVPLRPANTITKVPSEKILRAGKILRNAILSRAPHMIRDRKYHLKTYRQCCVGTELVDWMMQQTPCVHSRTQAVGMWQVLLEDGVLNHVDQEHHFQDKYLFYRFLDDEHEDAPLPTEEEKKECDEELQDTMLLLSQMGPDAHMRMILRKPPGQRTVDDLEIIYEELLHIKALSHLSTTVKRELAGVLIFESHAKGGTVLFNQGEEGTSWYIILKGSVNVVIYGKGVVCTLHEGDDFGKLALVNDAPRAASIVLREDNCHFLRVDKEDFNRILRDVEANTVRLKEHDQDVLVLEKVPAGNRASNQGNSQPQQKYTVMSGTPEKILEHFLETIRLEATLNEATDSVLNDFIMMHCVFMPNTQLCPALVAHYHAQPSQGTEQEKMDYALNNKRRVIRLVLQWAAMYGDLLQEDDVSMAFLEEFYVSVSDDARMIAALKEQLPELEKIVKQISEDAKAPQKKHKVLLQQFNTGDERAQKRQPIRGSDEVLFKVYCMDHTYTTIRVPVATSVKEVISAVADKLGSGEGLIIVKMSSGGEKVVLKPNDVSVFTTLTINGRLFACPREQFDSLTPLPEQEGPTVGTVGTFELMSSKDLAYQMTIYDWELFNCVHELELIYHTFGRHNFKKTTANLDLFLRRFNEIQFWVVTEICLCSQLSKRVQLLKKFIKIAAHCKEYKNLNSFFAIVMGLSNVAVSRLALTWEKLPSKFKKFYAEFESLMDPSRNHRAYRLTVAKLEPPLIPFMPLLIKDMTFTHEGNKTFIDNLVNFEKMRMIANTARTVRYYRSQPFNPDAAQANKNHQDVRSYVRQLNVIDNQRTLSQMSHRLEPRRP
For assay [4] the target is unchanged. Kind of assay: Confirmatory qHTS for antagonist of cAMP-regulated guanine nucleotide exchange factor 4 (EPAC2) (AID 1645885). Also: nearly all actives have a fitted effect of over 25% in size. Also: potency is read from the fitted curve at half-maximal effect. As to activity change, negative = inhibition: % is scaled to controls: 0 for no effect and ±100 for the full control effect.
The target of assay [5] is Rap guanine nucleotide exchange factor 3 (Homo sapiens) (UniProt O95398). Kind of assay: Counterscreen qHTS for antagonist of cAMP-regulated guanine nucleotide exchange factor 3 (EPAC1) (AID 1645888). Also: % of control where 0% means no effect. The method in brief:
(§1)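 Rap1B–BODIPY-GDP (250 nM) with 50 uM GDP; compounds pin-transferred to 9.74 nM–152 uM final (activator) or from 7.32 nM upwards (inhibitor). Fluorescence Ex/Em 480/540 nm read at 5 and 30 min, then after adding cAMP or buffer, at room temperature.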
For orientation: The purpose of a counterscreen is to sort out artefacts and off-target activity.

For assay [6] the target is unchanged. Kind of assay: Counterscreen qHTS for agonist of cAMP-regulated guanine nucleotide exchange factor 3 (EPAC1) (AID 1645889). Also: nearly all actives have a fitted effect of over 40% in size. Also: potency is read from the fitted curve at half-maximal effect. As to activation: % of control where 0% means no effect. The method, boiled down: as §1

Inconclusive results are not listed. A number with no mark means an inactive call. Calls of active or inactive are those of the source. Calls follow the shape of the dose curve; as a rule, active = well fitted curve in the direction sought with a large enough effect; inconclusive = small, poorly fitted or top-dose-only effect, or another doubt; inactive = no such curve, though single readings can be large; an effect the other way counts as inactive or inconclusive.

Regarding `O=C1NN(c2ccccc2)C(=O)/C1=C/c1ccc(Sc2cccc3ccccc23)o1`, the Potency in assay [1] was 17.8 µM (active). Besides, the Potency result in assay [2] and in assay [4] was “inactive” each time. The activation in assay [3] was 3.36% [at 17.1 µM, percent relative to cAMP agonist control]; in assay [6] it was 23.8% [at 30.8 µM]. For the same molecule, the activity change, negative = inhibition in assay [5] is -8.41% [at 30.8 µM].

For the molecule `CN(C)c1ccc(C(O)c2cc3ccccc3s2)cc1` (centres undefined), the Potency result in assay [1], in assay [2], in assay [3], in assay [4], in assay [5] and in assay [6] was “inactive” throughout.

On to `O=C(CCC1CCCC1)Nc1ccc([N+](=O)[O-])cn1`, for which the Potency entry in assay [2], in assay [3], in assay [4] and in assay [5] was “inactive” in each case.

Regarding `CCc1ccccc1N(CC(=O)NCCc1ccccc1)C(=O)CCC(=O)Nc1ccccn1`, the Potency entry in assay [2], in assay [3], in assay [4] and in assay [5] was “inactive” throughout.

On to `CC1CCc2c(sc(NC(=O)Cc3ccccc3)c2C(=O)Nc2ccc(Cl)cc2)C1` (centres undefined), for which the Potency result in assay [1], in assay [2], in assay [3], in assay [4], in assay [5] and in assay [6] was “inactive” each time.

`COc1ccccc1C(=O)NC(CCSC)C(=O)NCc1ccccn1` (centres undefined): the Potency result in assay [1], in assay [2] and in assay [4] was “inactive” each time. Besides, the activation in assay [3] is -0.555% [at 17.1 µM, percent relative to cAMP agonist control]; in assay [6], -9.2% [at 30.8 µM]. Moreover, the activity change, negative = inhibition in assay [5] is -16.2% [at 30.8 µM].

Consider `COc1ccc(Cl)cc1NC(=O)CN(C)C(=O)c1cc2c(s1)CCC(C)C2` (centres undefined), for which the Potency result in assay [2], in assay [3] and in assay [4] was “inactive” each time.

As to `CCn1nc([N+](=O)[O-])c(C(C#N)c2nc3cc(C(F)(F)F)ccc3s2)c(Cl)c1=O` (centres undefined), the Potency result in assay [2] and in assay [4] was “inactive” each time. Also, the activation in assay [3] was 12.4% [at 17.1 µM, percent relative to cAMP agonist control]. Also, in assay [5], the activity change, negative = inhibition was -19.4% [at 30.8 µM].

Consider `C/C(=N\NC(=O)c1cc2ccccc2cc1O)c1cc2ccccc2o1`, for which the Potency result in assay [2], in assay [3], in assay [4] and in assay [5] was “inactive” throughout.

For `CCOC(=O)/C(=C\c1ccc(N2CCC(c3ccccc3)=N2)cc1)C(C)=O`, the Potency result in assay [1] and in assay [4] was “inactive” in each case. The Potency in assay [2] was 79.4 µM (active); in assay [6], 12.6 µM (active). Moreover, the activation in assay [3] is 15.2% [at 17.1 µM, percent relative to cAMP agonist control]. Besides, the activity change, negative = inhibition in assay [5] is 28% [at 30.8 µM].

In the case of `COc1ccc(/C=N/NC(=O)c2cccnc2)cc1CN1CCCc2ccccc21`, the Potency entry in assay [2], in assay [3], in assay [4] and in assay [5] was “inactive” in each case.

In the case of `COc1ccc(S(=O)(=O)N2CCCC2)cc1C(C)C`, the Potency result in assay [1], in assay [2] and in assay [4] was “inactive” each time. In addition, the activation was -3.36% [at 17.1 µM, percent relative to cAMP agonist control] in assay [3] and 2.24% [at 30.8 µM] in assay [6]. Besides, the activity change, negative = inhibition in assay [5] is -3.04% [at 30.8 µM].

With `O=C1NC(=O)C2(N1)C(=O)c1cccc3cccc2c13` (centres undefined), the Potency entry in assay [1] was “inactive”. The Potency in assay [2] was 112 µM (active); in assay [3], 100 µM (active); in assay [4], 47.8 µM (active); in assay [6], 44.7 µM (active).

As for `Cc1ccc2oc(=O)n(CCOc3ccccc3Cl)c2c1`, the Potency entry in assay [1], in assay [2], in assay [3], in assay [4], in assay [5] and in assay [6] was “inactive” each time.

As for `O=C1C(Cl)=C(NC(=O)c2ccccc2)C(=O)C(Cl)=C1NC(=O)c1ccccc1`, the Potency result in assay [2], in assay [3], in assay [4] and in assay [5] was “inactive” each time.

As for `O=S(c1ccc2ccccc2c1)c1cnns1` (centres undefined), the Potency entry in assay [2], in assay [3], in assay [4] and in assay [5] was “inactive” in each case.

Regarding `O=c1cc(CSc2ccccc2)nc(-c2ccncc2)[nH]1`, the Potency entry in assay [2], in assay [3], in assay [4] and in assay [5] was “inactive” each time.

With `Cc1ccc(S(=O)(=O)/N=C2/NC(=O)/C(=C\c3cc(Br)cc(Br)c3O)S2)cc1`, the Potency in assay [1] was 16.9 µM (active). Also, the Potency result in assay [2], in assay [3], in assay [4], in assay [5] and in assay [6] was “inactive” each time.

Regarding `COc1ccc(Br)cc1CNC(=O)c1ccc2nc(C(C)C)oc2c1`, the Potency entry in assay [1], in assay [2], in assay [3], in assay [5] and in assay [6] was “inactive” in each case. In addition, in assay [4], the outcome was “inactive [at 12.7 µM]”.

For the molecule `CC1=NOC(=O)/C1=C\c1ccc(-c2cc(Cl)ccc2Cl)o1`, the Potency result in assay [2], in assay [3] and in assay [5] was “inactive” throughout. For the same molecule, the Potency in assay [4] was 75.7 µM (active).

Turning to `N#Cc1cc(C(=O)c2ccccc2O)cn(-c2nccs2)c1=O`, the Potency result in assay [1] and in assay [5] was “inactive” each time. Besides, the Potency in assay [2] was 112 µM (active); in assay [3], 100 µM (active); in assay [4], 47.8 µM (active); in assay [6] it was 39.8 µM (active).

In the case of `O=C1NN(c2cccc(Br)c2)C(=O)/C1=C/c1ccc(-c2cc([N+](=O)[O-])ccc2O)o1`, the Potency entry in assay [2], in assay [3], in assay [4] and in assay [5] was “inactive” each time.

`CC(C)C[C@H](NC(=O)[C@H](Cc1ccccc1)n1c(=O)[nH]c2ccccc2c1=O)C(=O)N1CCC(C(=O)O)CC1`: the Potency entry in assay [2], in assay [3], in assay [4] and in assay [5] was “inactive” throughout.

Take `CC(=O)N(/N=C1/C(=O)Nc2ccccc21)c1ccccc1`: the Potency in assay [1] is 67.5 µM (active). For the same molecule, the Potency result in assay [2], in assay [3] and in assay [5] was “inactive” throughout.

Consider `COc1ccc(C=NNc2ccc(S(=O)(=O)Nc3ccccc3C(=O)O)cc2[N+](=O)[O-])c(OC)c1`, for which the Potency entry in assay [2], in assay [3], in assay [4] and in assay [5] was “inactive” in each case.

In the case of `CN1\C(=C/C=C/C=C/C=[N+](C)C)C(C)(C)c2ccccc21`, the Potency entry in assay [2] and in assay [4] was “inactive” in each case. Moreover, the activation in assay [3] was 2.26% [at 17.1 µM, percent relative to cAMP agonist control]. Moreover, in assay [5], the activity change, negative = inhibition was 43.3% [at 30.8 µM].

The values are drawn from PubChem BioAssay (NCATS).
